Screening results (PubChem)
The list is not random: actives were taken first. Their share in the collection is about 3.8%.
ADAM17 inh = inhibitors of human ADAM17; P78536; recombinant ADAM17, EDANS/DABCYL FRET peptide cleavage; inhibition, % at 6.95 µM; 0.83% of 370,000 active; AID 720648;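 active = inhibition above the mean of compounds lying between control limits plus 3 SD, set per campaign, cut at about 8.5% in these data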;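 also: 0% = DMSO-only wells as the low control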
proKLK7 act = activates the human kallikrein-7 zymogen | P49862 | purified proKLK7, EDANS-DABCYL substrate fluorescence; 100% is mature enzyme control, 0% vehicle | activation, % at 7 µM | 0.9% of 370,000 active | AID 652039;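 active = activation above the mean of all tested compounds plus 3 SD, computed per campaign excluding outliers beyond control limits, cut at about 13% in these data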
Target sequence (P49862 whole entry, looked up): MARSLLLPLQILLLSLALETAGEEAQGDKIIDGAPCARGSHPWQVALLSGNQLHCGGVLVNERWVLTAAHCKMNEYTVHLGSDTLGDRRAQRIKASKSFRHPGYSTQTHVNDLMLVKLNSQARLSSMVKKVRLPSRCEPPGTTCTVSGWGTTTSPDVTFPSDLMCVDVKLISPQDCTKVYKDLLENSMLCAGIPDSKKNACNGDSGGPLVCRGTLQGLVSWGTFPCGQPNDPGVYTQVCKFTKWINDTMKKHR
rRNA inh HTS = inhibits bacterial ribosomal RNA function over humanized ribosomes. E. coli WT GFP vs humanized-ribosome RFP mutants, fluorescence, 24 h; stronger effect = lower value; DMSO median 0, no signal -100. GFP signal change (wild-type ribosome), % (test concentration not listed). AID 720706. 1.6% of 350,000 active;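 active = significant combined selectivity score with lowered wild-type GFP, culture density cut under 30%, mutant RFP and density less affected; inactive = any of these conditions unmet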
ADAM10 inh = inhibits human ADAM10; 0.62% of 370,000 active; inhibition, % at 7 µM; recombinant ADAM10, EDANS/DABCYL FRET peptide cleavage, 3 h; AID 720582; O14672;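 active = inhibition above a per-campaign cutoff equal to the mean of compounds falling between control-based bounds plus 3 SD, cut at about 20% in these data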;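 also: 0% = DMSO wells while the 100% control is not disclosed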
FGF22 binding = FGF22 (human) thermal shift binding | recombinant FGF22 thermal shift, SYPRO orange fluorescence; percent of sucrose octasulfate shift, DMSO zero | activity (Tm shift, normalised), % at 9.99 µM | AID 651658 | 1.5% of 340,000 active;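 active = mean Tm shift, scaled 0 neutral to 100 positive control, at about 1.3% or above, every replicate too, limit read from the data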
Target sequence (Q9HCT0 whole entry, looked up): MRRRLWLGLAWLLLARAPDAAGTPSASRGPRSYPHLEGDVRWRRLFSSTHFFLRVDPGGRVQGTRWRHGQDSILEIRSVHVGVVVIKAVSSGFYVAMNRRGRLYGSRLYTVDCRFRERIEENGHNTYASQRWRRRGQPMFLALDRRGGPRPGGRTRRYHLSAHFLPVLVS
ADAM10 ctr = counter-screen for ADAM17 exosite inhibitors: inhibitors of human ADAM10 | inhibition, % at 6.95 µM | recombinant ADAM10, EDANS/DABCYL FRET peptide cleavage, 3 h | 47% of 2,900 active | shares compounds with ADAM17 inh;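 active = mean inhibition over the triplicate runs exceeds the activity threshold set in the earlier primary screen, cut at about 20% in these data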;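 also: 0% = DMSO wells and 100% = marimastat wells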
ADAM17 confirm = human ADAM17 inhibition, confirmation; recombinant ADAM17, EDANS/DABCYL QFRET peptide cleavage; 65% of 2,900 active; inhibition, % at 6.95 µM; shares compounds with ADAM17 inh;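 active = mean inhibition across replicates above the hit cutoff set in the primary screen, cut at about 8.5% in these data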;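 also: 0% = DMSO wells and 100% = marimastat wells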
The depositor's hits bear a star; · = no result given.

SMILES	ADAM17 inh	proKLK7 act	rRNA inh HTS	ADAM10 inh	FGF22 binding	ADAM10 ctr	ADAM17 confirm
Cc1cc(C)c(S(=O)(=O)N2CCCOC2CNC(=O)C(=O)NCCc2c[nH]c3ccccc23)c(C)c1 (centres undefined)	8.6*	-1	·	16	·	20*	12*
CCC1CCC2(CC1)NC(=O)N(CC(=O)c1c(C)[nH]c3ccccc13)C2=O (centres undefined)	8.9*	0	·	18	·	4	8
Cc1ccc(C2=NNC(c3cccc(F)c3)S2)cc1 (centres undefined)	-10	0	·	-23	43	·	·
COCCC(=O)N1CCCC(C(=O)c2ccc3c4c(cccc24)CC3)C1 (centres undefined)	-70	0	-3	-200	0	·	·
COc1cccc(S(=O)(=O)N[C@H]2CC[C@H](CC(=O)NC3CCC3)O[C@@H]2CO)c1	·	·	0	·	0	·	·
O=C(CN1CCN(c2nc(-c3ccccc3)cs2)CC1)Nc1ccc(Cl)c(Cl)c1	8.8*	0	·	13	·	19	12*
O=C(CN1CCN(C2CCCCC2)CC1)c1c[nH]c2ccccc12	-6	0	·	-5	·	·	·
COC(=O)[C@]12C[C@H](CC(=O)NCCCCc3ccccc3)C(=O)N(Cc3cccc4ccccc34)C1=C[C@H](C(C)C)O[C@@H]2C1CC1	9.6*	-1	·	6	·	12	12*
CC(c1cccs1)N(Cc1ccco1)C(=O)Nc1ccc(Cl)c(Cl)c1 (centres undefined)	8.6*	0	·	10	·	-1	6
COc1ccc(-n2c(=S)[nH]c3cc(C(=O)Nc4ccccc4OC)ccc3c2=O)c(OC)c1	9.0*	0	-4	17	0	28*	12*
COc1ccc(C(=O)Nc2ccc3c(c2)C(=O)N(C)C[C@@H](OC)[C@@H](C)CN(C(C)=O)[C@@H](C)CO3)cc1	·	·	-2	·	0	·	·
CO[C@@H]1CN(C)C(=O)c2cc(NC(=O)Nc3cccc(F)c3)ccc2OC[C@H](C)N(C(=O)C2CC2)C[C@@H]1C	·	·	-5	·	·	·	·
Cc1ccc(C(=O)OCC(=O)Nc2cc(C(C)(C)C)no2)c(C)c1	12*	-1	-4	10	0	33*	17*
CO[C@H]1CN(C)C(=O)c2ccc(NC(=O)C3CCCCC3)cc2OC[C@@H](C)NC[C@@H]1C	·	·	-2	·	0	·	·
O=C(CSc1nccc(=O)[nH]1)NC1CCCc2ccccc21 (centres undefined)	-4	0	6	-8	0	·	·
CCc1ccccc1Nc1cc(C(=O)NCc2ccccn2)c2ccccc2n1	9.0*	1	-3	18	0	-2	8
Cc1cc(F)ccc1-c1cc(C(=O)NCc2ccc(C(F)(F)F)cc2)[nH]n1	11*	0	-55	14	1	24*	13*
O=S(=O)(NCC(Nc1ccccc1)c1ccccc1)c1ccc(Cl)cc1 (centres undefined)	9.0*	0	·	15	·	36*	21*
CC(=O)c1cccc(NC(=O)C(OC(=O)c2cccc(S(=O)(=O)N(C)c3ccccc3)c2)c2ccccc2)c1 (centres undefined)	9.1*	-1	3	15	0	24*	12*
O=C(COc1ccccc1F)NNC(=O)c1cccc(-n2cccc2)c1	15*	0	-44*	11	0	-1	3
CCOCCCNC(=S)NCCCNc1nc2ccc(C)cc2cc1C#N	-115	8	20	-376	1	·	·
CCOC(=O)c1sc(SC)c2c1CCCC2=O	9.3*	0	-18	15	0	-5	0
COc1cccc(C(NC(C)=O)c2nc(-c3ccc4ccccc4c3)cs2)c1 (centres undefined)	12*	0	-5	13	-1	18	11*
C=C(C)COc1ccc(-c2[nH]ncc2Oc2ccccc2OC)c(O)c1	-4	0	7	-8	0	·	·
COc1ccccc1S(=O)(=O)N[C@@H]1CC[C@H](CC(=O)NCc2cccc(F)c2)O[C@@H]1CO	·	·	4	·	0	·	·
SMILES	ADAM17 inh	proKLK7 act	rRNA inh HTS	ADAM10 inh	FGF22 binding	ADAM10 ctr	ADAM17 confirm
Cc1ccc(-c2nc(SCC(=O)Nc3cc(S(=O)(=O)N4CCCCC4)ccc3Cl)n[nH]2)cc1	14*	0	·	19	·	32*	14*
CSc1ncnc2c1ncn2CCCNCc1ccccc1	-3	1	11	-5	0	·	·
Cc1n(CC(=O)c2ccc(F)cc2)c2ccccc2[n+]1C	-2	0	16	-1	0	·	·
O=C(c1ccc(C(F)(F)F)cc1)N1CCC(=O)N(C(COCc2ccc(C(F)(F)F)cc2)Cc2ccccc2)CC1 (centres undefined)	8.9*	0	7	18	0	38*	17*
C[C@H](O)[C@@H]1C(=O)N2CCc3c([nH]c4c(-c5ccccc5)cccc34)[C@@H]2C[C@@H]1N(C)C(=O)NC1CCCCC1	-55	-8	7	-181	0	·	·
O=C(NC1CCCC1)N1CC(=O)N2[C@@H](CO)[C@H](c3ccc(-c4cccc(F)c4)cc3)[C@@H]2C1	·	·	-3	·	·	·	·
COc1ccc(-c2ccc3c(c2)[C@@H]2[C@@H](CCN2S(=O)(=O)c2ccccc2F)[C@H](CO)N3C)cc1	·	·	2	·	1	·	·
Cc1ccccc1Nc1nc(N)nc(COC(=O)CCNS(=O)(=O)c2ccccc2)n1	12*	0	0	9	0	-3	0
O=C(Nc1cccc(Oc2ccccc2)c1)C1Cc2c(-c3cccc(F)c3)ccnc2O1 (centres undefined)	15*	0	7	15	0	15	11*
Cn1cc(C(=O)c2ccc(Cl)cc2Cl)cc1C(=O)N/N=C(\N)COc1ccc(F)cc1	2	-1	·	4	·	·	·
CS/C(=C\[N+](=O)[O-])Nc1ccc(F)cc1	13*	0	·	12	·	7	3
COc1ccc(-c2csc(NC(=O)COc3ccc(N(C)S(=O)(=O)c4ccc(C)cc4)cc3)n2)cc1	9.9*	0	·	11	·	12	9
COc1ccc(C(NC(C)=O)c2cc(Cl)c3cccnc3c2O)cc1 (centres undefined)	4	0	-29	13	0	·	·
COCC(=O)Nc1ccc2c(c1)[C@@H]1C[C@H](CC(=O)NCc3ccccc3F)O[C@@H](CO)[C@@H]1O2	·	·	-2	·	0	·	·
COc1ccc(C(=O)N(Cc2sccc2C)C2CCS(=O)(=O)C2)cc1 (centres undefined)	9.1*	0	-2	0	0	-4	1
CC1(Cc2ccc(OC(F)(F)F)cc2)C(=O)Nc2c(Cl)ccc(Cl)c21 (centres undefined)	9.7*	0	-6	16	1	31*	15*
CN(CC(=O)Nc1ccc(Cl)c(C(F)(F)F)c1)C(=O)c1cccnc1Sc1ccccc1	12*	0	-35	8	0	27*	9.7*
COc1ccccc1-c1ccc2n(c1=O)C[C@@H]1[C@@H](CO)[C@H](C(=O)N[C@H](C)c3ccccc3)[C@H]2N1C	·	·	-1	·	0	·	·
COc1ccc2c3c(n(C)c2c1)[C@@H](CO)N(C)CC31CN(S(=O)(=O)c2cn(C)cn2)C1	·	·	0	·	0	·	·
Cc1ccc(Cn2ccc(=O)c(OCc3c(Cl)cccc3Cl)c2C)cc1	11*	0	·	17	·	15	10*
